Among all 1,000 compounds or so, about 710 (71%) were called active. Not shown: some 7% with an inconclusive outcome.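 How the source made its calls: active means inhibition of receptor movement into the nucleus at or above a set limit in both runs, with normal cell brightness and cell count; inconclusive means limit reached in only one run, brightness and count normal; inactive means the rest.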 So high a share suggests a set chosen from earlier hits. Only a sample is shown.

A short description of the assay: dynein cargo transport inhibitors, GR-EGFP translocation, confirmation, imaging, high-content imaging, GR-EGFP cells (AID 463116).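 On inhibition: dexamethasone at 1 µM final in well for 30 min; nuclear minus cytoplasmic GR-EGFP mean intensity difference in channel 2.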 The settings on record: 3617.4 GR-EGFP nuclear translocation imaging, dexamethasone-induced, at 20 µM; inhibition: stronger effect = higher value; z-score: measured here: cell count per field.
As to `COc1cccc(N2C(=O)NC(=O)/C(=C\c3ccc([N+](=O)[O-])s3)C2=O)c1`, the inhibition was 81.3% (active) and the z-score came to 0.0253.

Turning to `O=C1NC(=O)N(c2ccccc2)C(=O)/C1=C/c1ccc([N+](=O)[O-])s1`, the inhibition is 81.8% (active) and the z-score came out at 0.0604.

The values are drawn from PubChem BioAssay AID463116 (University of Pittsburgh Molecular Library Screening Center, 2010).
